Data from PubChem BioAssay.
“And” between values parts separate entries of the source, which are not always exact repeats. Equal values may be shown once. Records with an inconclusive call do not appear. The source made the active and inactive calls.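 The calls were made as follows, unless noted: active = GFP response above 150% of the DMSO level; inconclusive = fewer than 70 events counted for a yeast strain; inactive = the rest.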

What was measured:
[1] = yeast TOR pathway RPL19A-GFP modulators, primary screen, cell-based, S. cerevisiae, multiplex flow cytometry (AID 1862; in the data active = percent of DMSO control GFP below about 86%;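 also: lower values mimic rapamycin by blocking the RPL19A rise seen in DMSO cells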); conditions: S. cerevisiae RPL19A-GFP strain, flow cytometry fluorescence, 3 h; at 10 µM; stronger effect = lower value
[2] = modulators of MEP2-GFP levels in yeast, primary screen, S. cerevisiae, multiplex flow cytometry (AID 1867;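 active = GFP response, as percent of the DMSO control, above the screen-wide mean plus 3 SD, about 139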;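 also: median GFP channel fluorescence of barcode-gated MEP2-GFP cells measured by flow cytometry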); conditions: S. cerevisiae MEP2-GFP strain, 3 h, at 10 µM, stronger effect = higher value, 100% means same as DMSO wells
[3] = modulators of CIT2-GFP expression in yeast, primary screen, S. cerevisiae, GFP fusion, multiplex flow cytometry (AID 1870;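 active = percent response above a set limit, the screen-wide mean plus 3 SD, cut at about 130% in these data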;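 also: barcoded CIT2-GFP strain pooled with four other GFP strains with rapamycin as positive control; median GFP fluorescence per well over plate mean of DMSO wells so 100% = DMSO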); conditions: 3 h, at 10 µM, stronger effect = higher value
[4] = modulators of LAP4-GFP expression in yeast, primary screen, S. cerevisiae, multiplex flow cytometry (AID 1873;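 active = GFP signal, as percent of the solvent control, above the screen mean plus 3 SD, about 149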); conditions: 3 h, at 10 µM, stronger effect = higher value
[5] = modulators of AGP1-GFP expression in yeast TOR pathway, primary screen, cell-based, multiplex flow cytometry, S. cerevisiae (AID 1887;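 active = GFP signal above the screen-wide mean plus 3 SD, that is over about 124.5% of the solvent control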;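 also: AGP1-GFP fusion strain of S. cerevisiae within a five-strain barcoded multiplex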); conditions: 3 h, at 10 µM, stronger effect = higher value
[6] = RPL19A-GFP modulators, yeast TOR pathway, confirmation, cell-based, S. cerevisiae, flow cytometry, cherry picks, mother/daughter gates (AID 2270;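 active = GFP response below 50% of the DMSO control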); conditions: S. cerevisiae RPL19A-GFP strain, 3 h, at 10 µM, stronger effect = lower value, 100 = same GFP as DMSO wells
[7] = LAP4-GFP expression modulators in yeast, confirmation, cell-based, cherry picks, flow cytometry, mother/daughter gates (AID 2271;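 active = GFP response above 150% of the DMSO control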;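 also: ratio of sample to DMSO plate mean so 100% equals DMSO level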); conditions: S. cerevisiae LAP4-GFP strain, 3 h, at 10 µM, stronger effect = higher value, 100 means same as DMSO control
[8] = modulators of MEP2-GFP levels in yeast, confirmation, S. cerevisiae, flow cytometry GFP, cherry picks (AID 2272;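 active = GFP response above 150% of the DMSO control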;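 also: ratio of well signal to plate DMSO mean so 100% equals DMSO level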); conditions: S. cerevisiae MEP2-GFP strain, 3 h, at 10 µM, stronger effect = higher value
[9] = modulators of CIT2-GFP expression in yeast, confirmation, S. cerevisiae, GFP fusion, cherry picks, mother/daughter gates (AID 2274); conditions: S. cerevisiae CIT2-GFP strain, flow cytometry, 3 h, at 10 µM, stronger effect = higher value
[10] = inhibitors of CD8+ T cell-vesicle binding, pilot screen, LFA-1/ICAM-1 modulator project, MLPCN validation set, flow cytometry (AID 2523;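 active = response below a set limit, under 55% cells CD8-positive and vesicle-bound, and CD8 cells' 90th-percentile brightness under 279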;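 as to vesicle binding response: mean PE anti-B7-1 fluorescence of CD8+ cells relative to row control; 100% = QL9-loaded vesicles with DMSO vehicle in the same plate row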); conditions: 2C mouse CD8+ T cells, at 7 µM, stronger effect = lower value; double positive events: measured here: CD8+/vesicle+ event percentage
[11] = target: Integrin beta-1 (Homo sapiens) + Integrin alpha-4 (Homo sapiens) (UniProt P13612+P05556); assay: inhibition of HUTS-21 binding to VLA-4, pilot screen, VLA-4 allosteric modulator project, U937 cells, HUTS-21 mAb, flow cytometry, validation set (AID 2674;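 active = inhibition above 50%, about 3 SD of the validation set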;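 also: antibody binding induced by the VLA-4 ligand LDV present at three times its Kd; 0% = LDV ligand with antibody and no compound and 100% = antibody without LDV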); conditions: HUTS-21 LIBS mAb binding, at 6.7 µM, stronger effect = higher value, binding induced by LDV ligand
Chain of Integrin beta-1 (Homo sapiens) + Integrin alpha-4 (Homo sapiens) (P05556 whole entry, looked up): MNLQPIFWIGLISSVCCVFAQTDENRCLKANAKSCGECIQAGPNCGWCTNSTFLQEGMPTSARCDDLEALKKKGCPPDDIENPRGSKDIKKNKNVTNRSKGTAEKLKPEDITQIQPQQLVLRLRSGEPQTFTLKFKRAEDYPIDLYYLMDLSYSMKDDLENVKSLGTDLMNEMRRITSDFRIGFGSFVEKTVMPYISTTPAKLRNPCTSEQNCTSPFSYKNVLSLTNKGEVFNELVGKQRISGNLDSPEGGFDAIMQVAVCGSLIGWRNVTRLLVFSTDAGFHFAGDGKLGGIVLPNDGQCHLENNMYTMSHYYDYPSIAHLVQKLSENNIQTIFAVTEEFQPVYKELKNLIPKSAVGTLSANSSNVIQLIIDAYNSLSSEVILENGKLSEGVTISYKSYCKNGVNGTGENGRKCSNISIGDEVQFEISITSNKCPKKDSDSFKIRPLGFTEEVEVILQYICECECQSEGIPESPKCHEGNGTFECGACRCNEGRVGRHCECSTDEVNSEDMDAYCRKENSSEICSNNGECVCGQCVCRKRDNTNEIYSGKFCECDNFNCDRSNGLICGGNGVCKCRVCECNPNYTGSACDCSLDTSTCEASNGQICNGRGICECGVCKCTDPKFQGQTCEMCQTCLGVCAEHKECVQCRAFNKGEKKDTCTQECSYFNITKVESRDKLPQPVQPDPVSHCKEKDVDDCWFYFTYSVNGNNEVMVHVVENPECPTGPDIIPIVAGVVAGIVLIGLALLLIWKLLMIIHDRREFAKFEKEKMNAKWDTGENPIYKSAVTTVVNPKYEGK
Chain of Integrin beta-1 (Homo sapiens) + Integrin alpha-4 (Homo sapiens) (P13612 whole entry, looked up): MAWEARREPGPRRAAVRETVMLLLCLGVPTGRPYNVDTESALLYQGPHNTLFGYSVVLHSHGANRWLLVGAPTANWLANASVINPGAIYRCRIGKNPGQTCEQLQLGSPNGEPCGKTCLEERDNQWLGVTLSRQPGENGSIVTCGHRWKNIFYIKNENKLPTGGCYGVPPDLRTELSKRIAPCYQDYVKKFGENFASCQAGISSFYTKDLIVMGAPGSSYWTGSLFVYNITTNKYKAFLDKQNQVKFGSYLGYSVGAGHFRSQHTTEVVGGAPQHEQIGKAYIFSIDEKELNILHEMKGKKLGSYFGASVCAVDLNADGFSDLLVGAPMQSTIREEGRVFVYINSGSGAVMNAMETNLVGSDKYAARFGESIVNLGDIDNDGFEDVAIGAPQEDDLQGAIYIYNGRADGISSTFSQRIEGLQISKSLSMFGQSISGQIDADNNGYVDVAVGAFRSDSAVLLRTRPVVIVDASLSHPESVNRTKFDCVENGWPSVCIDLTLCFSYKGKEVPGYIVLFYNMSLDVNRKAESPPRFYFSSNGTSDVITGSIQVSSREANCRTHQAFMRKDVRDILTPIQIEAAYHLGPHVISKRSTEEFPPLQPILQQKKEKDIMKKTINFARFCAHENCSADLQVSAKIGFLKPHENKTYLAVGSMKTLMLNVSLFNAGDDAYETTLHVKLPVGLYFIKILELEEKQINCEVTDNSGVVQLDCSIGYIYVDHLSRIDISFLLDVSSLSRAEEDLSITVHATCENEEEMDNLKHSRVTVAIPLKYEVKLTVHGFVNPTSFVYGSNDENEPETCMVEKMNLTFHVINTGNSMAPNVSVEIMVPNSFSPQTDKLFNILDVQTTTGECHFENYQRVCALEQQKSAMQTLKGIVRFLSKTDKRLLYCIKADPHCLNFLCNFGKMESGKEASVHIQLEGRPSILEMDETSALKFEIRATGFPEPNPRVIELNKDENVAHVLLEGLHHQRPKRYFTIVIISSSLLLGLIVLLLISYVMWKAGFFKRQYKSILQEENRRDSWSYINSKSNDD

[12] = superoxide lowering in aged yeast cells, pilot screen, validation compound set (AID 2706;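 active = superoxide response below 65% of plate, a cut near 3 SD across the whole screen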;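 also: yeast exposed to compound for one week at 30 degrees C before staining; 100% = mean of all compound wells on the same plate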); conditions: S. cerevisiae aging, superoxide DHE fluorescence; at 10 µM; stronger effect = lower value
[13] = target: Beta-adrenergic receptor kinase 1 (Homo sapiens) (UniProt P25098); assay: GRK2 binders displacing RNA aptamer, biochemical, validation, human GRK2, bead flow cytometry (AID 488806;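 active = aptamer binding inhibition above 30%, about 3 SD of noise from non-fluorescent compounds; inactive = inhibition at or below 30%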); conditions: bead-bound GRK2, FAM-aptamer displacement, at 10 µM, stronger effect = higher value
Chain of Beta-adrenergic receptor kinase 1 (Homo sapiens) (P25098 whole entry, looked up): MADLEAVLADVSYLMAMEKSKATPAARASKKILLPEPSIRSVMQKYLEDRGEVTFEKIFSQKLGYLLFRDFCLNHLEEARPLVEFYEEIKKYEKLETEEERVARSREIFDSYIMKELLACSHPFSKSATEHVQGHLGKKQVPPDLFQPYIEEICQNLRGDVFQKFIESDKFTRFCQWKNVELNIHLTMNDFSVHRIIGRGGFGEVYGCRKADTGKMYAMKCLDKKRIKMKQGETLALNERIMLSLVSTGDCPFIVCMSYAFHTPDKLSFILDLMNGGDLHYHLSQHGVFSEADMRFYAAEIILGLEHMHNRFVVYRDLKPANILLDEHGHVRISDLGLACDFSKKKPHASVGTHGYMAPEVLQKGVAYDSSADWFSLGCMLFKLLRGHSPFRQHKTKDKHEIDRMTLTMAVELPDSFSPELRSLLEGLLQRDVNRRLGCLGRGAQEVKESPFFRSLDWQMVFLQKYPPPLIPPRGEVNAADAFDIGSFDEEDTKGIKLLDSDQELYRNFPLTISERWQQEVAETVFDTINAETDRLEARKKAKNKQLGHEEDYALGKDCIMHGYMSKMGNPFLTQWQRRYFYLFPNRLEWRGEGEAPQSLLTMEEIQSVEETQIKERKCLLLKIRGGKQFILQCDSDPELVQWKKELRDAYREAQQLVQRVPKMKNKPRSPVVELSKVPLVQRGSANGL

[14] = target: Beta-2 adrenergic receptor (Homo sapiens) (UniProt P07550); assay: beta2AR agonists driving receptor internalization, pilot screen, cell-based, FAP fluorogen, flow cytometry, validation set (AID 504459;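 active = percent response above 42, roughly 3 SD of non-fluorescent test compounds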;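 also: agonist-driven loss of surface beta2AR via internalization measured by FAP dye flow cytometry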); conditions: Am2.2-beta2AR cells, FAP surface receptor flow cytometry; at 10 µM; stronger effect = higher value
Chain of Beta-2 adrenergic receptor (Homo sapiens) (P07550 whole entry, looked up): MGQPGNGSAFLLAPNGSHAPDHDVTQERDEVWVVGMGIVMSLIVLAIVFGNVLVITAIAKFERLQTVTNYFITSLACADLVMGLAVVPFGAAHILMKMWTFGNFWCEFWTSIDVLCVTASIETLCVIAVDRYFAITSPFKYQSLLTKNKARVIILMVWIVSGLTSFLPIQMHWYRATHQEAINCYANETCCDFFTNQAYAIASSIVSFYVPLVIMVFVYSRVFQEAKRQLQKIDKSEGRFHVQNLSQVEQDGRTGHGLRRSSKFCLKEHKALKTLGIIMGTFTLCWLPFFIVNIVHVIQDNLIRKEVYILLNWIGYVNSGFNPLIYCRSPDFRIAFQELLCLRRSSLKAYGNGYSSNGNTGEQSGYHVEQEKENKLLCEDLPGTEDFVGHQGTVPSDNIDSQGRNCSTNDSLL

[15] = target: AP-2 complex subunit beta (Homo sapiens) (UniProt P63010); assay: inhibitors of arrestin peptide binding to AP2, pilot screen, biochemical, validation set, GST-AP2 beads, flow cytometry (AID 504541;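 active = inhibition above 54%, about 3 SD of non-fluorescent compounds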;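 also: AP2 carries R879A mutation and is captured from E. coli lysate; bead-bound FITC arrestin peptide fluorescence measuring arrestin peptide binding to AP2; 0% = DMSO wells and 100% = excess unlabeled arrestin peptide control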); conditions: FITC arrestin peptide, at 10 µM, stronger effect = higher value, AP2 beta2 appendage fragment, R879A mutant
Chain of AP-2 complex subunit beta (Homo sapiens) (P63010 whole entry, looked up, the tested form may be a part, one chain of several): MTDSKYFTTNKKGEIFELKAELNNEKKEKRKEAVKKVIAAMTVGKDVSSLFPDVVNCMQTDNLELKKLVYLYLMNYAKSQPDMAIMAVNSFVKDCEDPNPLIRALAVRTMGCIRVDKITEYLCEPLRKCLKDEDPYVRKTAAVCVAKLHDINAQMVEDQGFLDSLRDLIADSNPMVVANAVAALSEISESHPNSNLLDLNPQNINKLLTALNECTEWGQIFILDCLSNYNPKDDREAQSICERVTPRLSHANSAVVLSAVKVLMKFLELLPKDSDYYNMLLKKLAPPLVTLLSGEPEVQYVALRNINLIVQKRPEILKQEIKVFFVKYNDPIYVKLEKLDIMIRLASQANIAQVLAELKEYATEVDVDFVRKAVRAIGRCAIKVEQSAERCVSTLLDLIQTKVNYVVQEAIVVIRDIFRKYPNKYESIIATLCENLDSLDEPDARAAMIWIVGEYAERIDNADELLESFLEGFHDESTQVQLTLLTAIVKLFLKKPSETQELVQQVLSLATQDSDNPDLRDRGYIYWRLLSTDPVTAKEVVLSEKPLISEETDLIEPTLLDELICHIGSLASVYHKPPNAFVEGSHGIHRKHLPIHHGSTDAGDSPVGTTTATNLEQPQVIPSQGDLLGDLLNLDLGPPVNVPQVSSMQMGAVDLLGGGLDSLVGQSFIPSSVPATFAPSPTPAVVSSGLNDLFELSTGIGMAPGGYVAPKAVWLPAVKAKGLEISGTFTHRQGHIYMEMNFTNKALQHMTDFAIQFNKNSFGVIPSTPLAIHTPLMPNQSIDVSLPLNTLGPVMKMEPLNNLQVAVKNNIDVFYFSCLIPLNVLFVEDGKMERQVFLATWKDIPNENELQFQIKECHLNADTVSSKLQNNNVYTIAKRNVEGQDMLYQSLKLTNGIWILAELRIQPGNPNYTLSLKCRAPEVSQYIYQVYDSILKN

[16] = yeast V-ATPase proton transport modulators, S. cerevisiae, pHLuorin, HTS validation (AID 504600; in the data active = response above about 15%;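 also: plate controls were DMSO for no effect and reference compound for full effect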); conditions: S. cerevisiae pHLuorin cytosolic pH, at 10 µM, stronger effect = higher value
[17] = system: anti-desmoglein-3 scFv antibody binding to human DSG3; assay: inhibitors of anti-DSG3 scFv binding to DSG3, pilot screen, biochemical, validation compound set, bead-based, flow cytometry (AID 588368;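 active = binding below the plate cutoff, the plate median minus 3 SD, with a reading above zero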;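 also: signal is the median channel fluorescence of bead-bound GFP antibody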); conditions: Protein G beads, DSG3-Fc, scFv-GFP binding, at 10 µM, stronger effect = lower value
[18] = inhibitors of fungal efflux pumps CDR1, CDR2, MDR1, pilot screen, validation compound set, multiplex, phenotypic (AID 588506;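 active = efflux inhibition above 0.42, the validation set average plus 4 SD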;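 also: Nile Red retained in cells so higher fluorescence means more efflux inhibition; 0 = negative control wells and 1 = enniatin B 25 µM full block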); conditions: S. cerevisiae pump-expressing triplex, Nile Red efflux flow cytometry; at 10 µM; stronger effect = higher value; the pumps come from Candida albicans
[19] = target: ATP-binding cassette sub-family B member 6 (Homo sapiens) (UniProt Q9NP58); assay: ABCB6 transporter inhibitors, pilot screen, K562-ABCB6 cells, flow cytometry, validation set (AID 588550;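 active = inhibition above the screen-wide mean plus 3 SD, about 51%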;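 also: 0% = DMSO wells and 100% = benzethonium chloride 70 µM positive control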); conditions: K562-ABCB6 porphyrin accumulation, 1 h, at 10 µM, stronger effect = higher value
Chain of ATP-binding cassette sub-family B member 6 (Homo sapiens) (Q9NP58 whole entry, looked up): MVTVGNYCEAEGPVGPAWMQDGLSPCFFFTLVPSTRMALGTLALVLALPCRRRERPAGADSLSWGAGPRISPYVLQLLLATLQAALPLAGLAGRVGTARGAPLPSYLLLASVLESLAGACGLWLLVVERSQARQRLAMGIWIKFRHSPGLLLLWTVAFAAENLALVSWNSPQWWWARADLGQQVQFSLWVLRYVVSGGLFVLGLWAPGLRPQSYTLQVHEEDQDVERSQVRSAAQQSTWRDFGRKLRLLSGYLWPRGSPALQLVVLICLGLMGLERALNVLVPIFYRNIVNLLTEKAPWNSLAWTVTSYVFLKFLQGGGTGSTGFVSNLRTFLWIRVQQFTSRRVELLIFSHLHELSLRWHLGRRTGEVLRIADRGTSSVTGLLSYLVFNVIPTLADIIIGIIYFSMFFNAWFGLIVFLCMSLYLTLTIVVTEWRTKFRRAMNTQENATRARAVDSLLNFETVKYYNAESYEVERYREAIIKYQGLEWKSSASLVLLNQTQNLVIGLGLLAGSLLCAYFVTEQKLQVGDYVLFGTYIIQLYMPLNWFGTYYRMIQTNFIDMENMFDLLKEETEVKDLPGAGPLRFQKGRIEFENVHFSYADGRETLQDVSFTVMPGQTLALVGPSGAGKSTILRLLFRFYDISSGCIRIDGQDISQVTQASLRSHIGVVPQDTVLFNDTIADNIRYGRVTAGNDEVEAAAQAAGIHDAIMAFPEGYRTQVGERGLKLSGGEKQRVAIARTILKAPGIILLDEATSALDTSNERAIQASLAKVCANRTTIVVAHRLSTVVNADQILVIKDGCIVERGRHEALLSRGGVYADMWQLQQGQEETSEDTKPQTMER

[20] = promoters of myeloid differentiation in arrested cells, primary screen, cell-based, GFP/MAC1 double positive, flow cytometry, validation set (AID 588685;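 active = differentiation response of at least 50%, scaled between solvent and reference control, from cells with both markers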;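 also: compound exposure lasts four days before antibody staining and flow analysis; 0% = DMSO wells and 100% = 5 µM fulvestrant positive control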); conditions: ER-HoxA9 marrow cells, stronger effect = higher value, normalized: vehicle 0, fulvestrant 100
[21] = measured here: daughter cell gate
[22] = measured here: mother cell gate
[23] = measured here: daughter cell gate response
[24] = measured here: mother cell gate response

CCOC(=O)C(Cc1cc(C(C)=O)ccc1OC(C)C)C(=O)OCC
58.5%: double positive events [10]
active: GFP response vs DMSO [2] 142%
99.5%: GFP response relative to DMSO [7, 24]
98.3%: GFP response, % of DMSO [9, 21]
95%: GFP response relative to DMSO [7, 23]
101%: GFP response vs DMSO [6, 21]
96.8%: GFP response, % of DMSO [9, 22]
102%: GFP response vs DMSO [6, 22]
inactive: percent of DMSO control GFP [1] 93% | percent response of DMSO control [3] 110% | GFP response vs DMSO [4] 85.3% | GFP response, % of DMSO [5] 89.1% | GFP response vs DMSO [6] 101% | GFP response relative to DMSO [7] 97.7% | GFP response vs DMSO [8] 99.5% | GFP response, % of DMSO [9] 96.4% | vesicle binding response [10] 151% | inhibition [11] -1.3% | superoxide response (% of plate) [12] 91% | aptamer binding inhibition [13] 4% | response [14] -7.47% | inhibition [15] 47% | response [16] -8.56% | binding (% of control) [17] 99.8% | efflux inhibition (fraction of control) [18] -0.09 | inhibition [19] 10% | differentiation response [20] 4.09%

O=C(O)CCNC(=O)c1ccccc1
97.5%: GFP response vs DMSO [6, 21]
98.1%: GFP response vs DMSO [6, 22]
98.3%: GFP response, % of DMSO [9, 21]
102%: GFP response relative to DMSO [7, 23]
active: GFP response vs DMSO [2] 151% | efflux inhibition (fraction of control) [18] 0.52 | inhibition [19] 112%
103%: GFP response relative to DMSO [7, 24]
98%: GFP response, % of DMSO [9, 22]
65.7%: double positive events [10]
inactive: percent of DMSO control GFP [1] 90% | percent response of DMSO control [3] 101% | GFP response vs DMSO [4] 82% | GFP response, % of DMSO [5] 91% | GFP response vs DMSO [6] 98.7% | GFP response relative to DMSO [7] 103% | GFP response vs DMSO [8] 102% | GFP response, % of DMSO [9] 97.8% | vesicle binding response [10] 186% | inhibition [11] -4.21% | superoxide response (% of plate) [12] 94.8% | aptamer binding inhibition [13] 3% | response [14] 3.62% | inhibition [15] 47.5% | response [16] -1.09% | binding (% of control) [17] 98.7% | differentiation response [20] 26.2%

C[C@]12CCC(=O)C=C1CC[C@@H]1[C@@H]2[C@@H](O)C[C@@]2(C)[C@H]1CC[C@]2(O)C(=O)COC(=O)CCC(=O)O
43.7%: double positive events [10]
94.8% and 99.1%: GFP response, % of DMSO [9, 21]
96.4% and 98.1%: GFP response vs DMSO [6, 21]
101% and 94.9%: GFP response vs DMSO [6, 22]
inactive: percent of DMSO control GFP [1] 104% | GFP response vs DMSO [2] 108% | percent response of DMSO control [3] 110% | GFP response vs DMSO [4] 119% | GFP response, % of DMSO [5] 108% | GFP response vs DMSO [6] 98% and 96.4% | GFP response relative to DMSO [7] 97.4% and 99.2% | GFP response vs DMSO [8] 100% | GFP response, % of DMSO [9] 96.5% and 98.3% | vesicle binding response [10] 165% | inhibition [11] -9.57% | superoxide response (% of plate) [12] 98.2% | aptamer binding inhibition [13] 0% | inhibition [15] -8.58% | response [16] 10.6% | binding (% of control) [17] 99.5% | efflux inhibition (fraction of control) [18] -0.16 | inhibition [19] 10% | differentiation response [20] -26%
103% and 97.6%: GFP response relative to DMSO [7, 23]
91.1% and 100%: GFP response relative to DMSO [7, 24]
92.3% and 97.3%: GFP response, % of DMSO [9, 22]

CC(C)CC(=O)Nc1ccc2oc(-c3ccncc3)nc2c1
107%: GFP response, % of DMSO [9, 22]
99.8%: GFP response vs DMSO [6, 21]
active: GFP response vs DMSO [2] 144%
98.7%: GFP response relative to DMSO [7, 23]
101%: GFP response relative to DMSO [7, 24]
99.7%: GFP response, % of DMSO [9, 21]
inactive: percent of DMSO control GFP [1] 92.2% | percent response of DMSO control [3] 103% | GFP response vs DMSO [4] 82.5% | GFP response, % of DMSO [5] 83.8% | GFP response vs DMSO [6] 103% | GFP response relative to DMSO [7] 98.7% | GFP response vs DMSO [8] 97.8% | GFP response, % of DMSO [9] 108% | vesicle binding response [10] 292% | inhibition [11] 10.3% | superoxide response (% of plate) [12] 102% | aptamer binding inhibition [13] 5% | response [14] -11.1% | inhibition [15] -5.82% | response [16] -0.11% | binding (% of control) [17] 105% | efflux inhibition (fraction of control) [18] -0.02 | inhibition [19] 11% | differentiation response [20] -2.46%
71.3%: double positive events [10]
104%: GFP response vs DMSO [6, 22]

O=c1cc(-c2ccccc2)oc2cc(OCc3ccccc3)cc(O)c12
98.6%: GFP response vs DMSO [6, 21]
105%: GFP response, % of DMSO [9, 21]
99.3%: GFP response relative to DMSO [7, 24]
62.5%: double positive events [10]
active: GFP response vs DMSO [2] 140% | efflux inhibition (fraction of control) [18] 0.59
103%: GFP response, % of DMSO [9, 22]
inactive: percent of DMSO control GFP [1] 91.7% | percent response of DMSO control [3] 108% | GFP response vs DMSO [4] 84.2% | GFP response, % of DMSO [5] 85.9% | GFP response vs DMSO [6] 98.2% | GFP response relative to DMSO [7] 99.2% | GFP response vs DMSO [8] 100% | GFP response, % of DMSO [9] 104% | vesicle binding response [10] 139% | inhibition [11] -16.8% | superoxide response (% of plate) [12] 88.6% | aptamer binding inhibition [13] 0% | response [14] -12.6% | inhibition [15] 30.1% | response [16] -0.61% | binding (% of control) [17] 100% | inhibition [19] 0% | differentiation response [20] 5.73%
98.7%: GFP response vs DMSO [6, 22]
97.6%: GFP response relative to DMSO [7, 23]

C[C@]12CCC(=O)C=C1[C@H](O)C[C@@H]1[C@@H]2[C@@H](O)C[C@@]2(C)[C@H]1CC[C@]2(O)C(=O)CO
99.1%: GFP response vs DMSO [6, 21]
99.2%: GFP response vs DMSO [6, 22]
inactive: percent of DMSO control GFP [1] 106% | GFP response vs DMSO [2] 105% | percent response of DMSO control [3] 102% | GFP response vs DMSO [4] 102% | GFP response, % of DMSO [5] 107% | GFP response vs DMSO [6] 99.1% | GFP response relative to DMSO [7] 97.7% | GFP response vs DMSO [8] 99.5% | GFP response, % of DMSO [9] 102% | vesicle binding response [10] 182% | inhibition [11] -10.5% | superoxide response (% of plate) [12] 98.9% | aptamer binding inhibition [13] 2% | response [14] 6.38% | inhibition [15] -21.5% | response [16] 1.8% | binding (% of control) [17] 104% | efflux inhibition (fraction of control) [18] -0.05 | inhibition [19] 3% | differentiation response [20] 5.67%
95.6%: GFP response relative to DMSO [7, 24]
63.9%: double positive events [10]
97.9%: GFP response relative to DMSO [7, 23]
101%: GFP response, % of DMSO [9, 22]
104%: GFP response, % of DMSO [9, 21]
